Hits are enriched below; roughly 4.1% of the tested compounds scored in any of these assays.
NALP1 inh: inhibitors of NALP1 inflammasome in yeast; inhibition, % at 10 µM; hit rate 0.61% among 280,000; S. cerevisiae NALP1/ASC/caspase-1 growth, X-gal OD620, 72 h; in the data active = inhibition mostly above about 24%, no sharp cut-off; inactive = mostly below about 32%
PfHsp90 yeast 2: inhibits growth of yeast expressing Plasmodium falciparum Hsp90; S. cerevisiae expressing PfHsp90, BacTiter-Glo ATP, 48 h; yeast lacking PDR1 and PDR3 efflux regulators; inhibition, % at 9.4 µM; hit rate 0.32% among 310,000; AID 504621;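 active = every replicate shows inhibition above about 80%, whatever the replicate mean, limit read from the data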;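 also: 0% = DMSO neutral controls and 100% = 20 µM radicicol positive controls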
NALP3 yeast inh: inhibitors of NALP3 inflammasome in yeast; Yeast reconstituted NLRP3/ASC/caspase-1, beta-gal luminescence, 24 h; inhibition, % at 10 µM; hit rate 0.39% among 330,000; AID 2825;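 active = inhibition of 50% or more; inactive = inhibition below 50%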;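 also: plate controls were induced DMSO wells for no effect and uninduced yeast grown without galactose for full effect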
TIM10 inh: inhibits growth of TIM10 yeast strain; S. cerevisiae TIM10 strain growth, BacTiter-Glo luminescence, 24 h; inhibition, % at 10 µM; hit rate 1.4% among 330,000;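 active = inhibition of 40% or more at the single tested concentration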;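 also: wild-type TIM10 isogenic control strain grown at permissive 25 °C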
tim23-1 inh: inhibits growth of tim23-1 mutant yeast; inhibition, % at 20 µM; S. cerevisiae tim23-1 growth, BacTiter-Glo luminescence, 24 h; hit rate 1.3% among 330,000; AID 463212;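 active = growth inhibition of the mutant yeast at or above 50%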;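 also: temperature-sensitive mutant grown at 25 °C; plate controls were DMSO-treated mutant yeast for no effect and medium wells lacking yeast for full effect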
tim10-1 inh: inhibits growth of tim10-1 mutant yeast. S. cerevisiae tim10-1 ts strain growth, BacTiter-Glo, 24 h. inhibition, % at 20 µM. hit rate 2.2% among 330,000. AID 463190;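 active = inhibition of at least 40%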;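 also: mutant grown at 25 °C; 0% = DMSO wells with yeast and 100% = wells holding no yeast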
tim10-1 conf: confirmation of tim10-1 mutant yeast growth inhibitors. shares compounds with tim10-1 inh. S. cerevisiae tim10-1 ts strain growth, BacTiter-Glo, 24 h. inhibition, % at 20 µM. hit rate 56% among 7,400;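 active = inhibition of yeast growth at or above a set limit in either of two repeat tests at 20 µM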;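 also: tim10-1 mutant grown at permissive 25 °C to find synthetic lethal compounds; 0% = DMSO yeast wells and 100% = medium wells without yeast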
Active calls of the source: *.

COC(=O)C1=C(C)N(c2ccc(Cl)cc2)/C(=C/c2ccc(O)cc2)C1=O was read as NALP1 inh -11.6, PfHsp90 yeast 2 16.7, NALP3 yeast inh 6.8, TIM10 inh 1.2, tim23-1 inh 6.8 and tim10-1 inh -3.0.
`O=C(CN1C(=O)NC(c2ccccc2)(c2ccccc2)C1=O)NCc1cccs1` gave PfHsp90 yeast 2 -6.1, NALP3 yeast inh 5.8, TIM10 inh 2.7, tim23-1 inh 3.2 and tim10-1 inh -6.0.
`COc1ccc(-c2[nH]n(-c3ccc([N+](=O)[O-])cc3)c(=O)c2C=NCc2ccc(F)cc2)cc1` gave NALP1 inh 15.5, PfHsp90 yeast 2 -4.4, NALP3 yeast inh -6.1, TIM10 inh 1.9, tim23-1 inh 9.4 and tim10-1 inh 4.2.
Screening CCOc1ccc(C(C)=O)cc1N1C(=O)C2C3C=CC(O3)C2C1=O (centres undefined) returned NALP1 inh 1.3, PfHsp90 yeast 2 -12.5, NALP3 yeast inh 4.6, TIM10 inh -4.0, tim23-1 inh -6.1, tim10-1 inh 54.6* and tim10-1 conf 22.8.
Screening CC(=O)Nc1ccc(S(=O)(=O)NCCOc2ccc(Cl)cc2C)cc1 returned NALP1 inh 5.3, PfHsp90 yeast 2 5.8, NALP3 yeast inh 1.6, TIM10 inh 13.4, tim23-1 inh 14.9 and tim10-1 inh 6.7.
Screening COC(=O)c1ccc(N2CCN(c3ccccc3)CC2)c(N)c1 returned NALP1 inh -7.5, PfHsp90 yeast 2 -18.5, NALP3 yeast inh 13.4, TIM10 inh -5.0, tim23-1 inh -8.3, tim10-1 inh 79.6* and tim10-1 conf 7.8.
`Cc1ccc(N(CC(=O)NCc2ccccc2)C(=O)CCC(=O)Nc2ccccn2)cc1C` gave NALP1 inh 24.5, PfHsp90 yeast 2 -20.3, NALP3 yeast inh -2.8, TIM10 inh -8.2, tim23-1 inh 9.9 and tim10-1 inh 13.8.
Screening NNc1nc2cc3c(cc2s1)OCCO3 returned NALP1 inh 5.4, PfHsp90 yeast 2 8.2, NALP3 yeast inh 6.7, TIM10 inh 14.8, tim23-1 inh 10.0 and tim10-1 inh 11.7.
`OC1CCN(c2ncnc3c2nnn3Cc2c(F)cccc2Cl)CC1` gave NALP1 inh 3.2, PfHsp90 yeast 2 -1.1, NALP3 yeast inh -8.3, TIM10 inh 14.6, tim23-1 inh 17.4, tim10-1 inh 42.7* and tim10-1 conf 25.6.
Screening CCCCN(C(=O)c1ccc(C)c(S(=O)(=O)N2CCOCC2)c1)c1c(N)n(CC(C)C)c(=O)[nH]c1=O returned NALP3 yeast inh 3.7, TIM10 inh -1.4, tim23-1 inh 4.7 and tim10-1 inh 0.7.
COCCNC(=O)c1cc2c(s1)-c1ccc(Cl)cc1SC2 was read as NALP1 inh 20.7, PfHsp90 yeast 2 2.0, NALP3 yeast inh 23.1, TIM10 inh 10.3, tim23-1 inh 32.6, tim10-1 inh 42.0* and tim10-1 conf 40.8*.
For Cc1[nH]c2ccc(C(=O)NCCCN3CCN(C)CC3)cc2c1C the results were NALP1 inh 31.0, PfHsp90 yeast 2 16.1, NALP3 yeast inh 3.1, TIM10 inh 11.0, tim23-1 inh 11.8 and tim10-1 inh 10.8.
For Cc1ccc2[nH]c3c(c2c1)CN(C(=O)CN1c2ccc(F)cc2CCC1C)CC3 (centres undefined) the results were NALP1 inh 2.6, PfHsp90 yeast 2 -32.5, NALP3 yeast inh 23.6, TIM10 inh 29.0, tim23-1 inh 41.0, tim10-1 inh 42.7* and tim10-1 conf 37.6*.
For Cc1ccc(S(=O)(=O)CNC(=S)c2cccc(C)c2)cc1 the results were NALP1 inh -18.4, PfHsp90 yeast 2 -18.2, NALP3 yeast inh 5.2, TIM10 inh 23.2, tim23-1 inh 25.0 and tim10-1 inh 34.1.
`Cc1ccccc1NC(=O)c1ccccc1NC(=O)c1cccs1` gave NALP1 inh 6.5, PfHsp90 yeast 2 0.9, NALP3 yeast inh 12.7, TIM10 inh 4.9, tim23-1 inh 7.9 and tim10-1 inh 1.8.
COc1cc2c(cc1OC)CN(C(=O)c1ccc(-c3ccccc3)cc1)CC2 was read as NALP1 inh 30.2, PfHsp90 yeast 2 -1.9, NALP3 yeast inh 10.6, TIM10 inh 23.7, tim23-1 inh 44.0, tim10-1 inh 49.3* and tim10-1 conf 37.9*.
`O=[N+]([O-])c1ccc(NC(=S)N2CCc3ccccc3C2)cc1` gave NALP1 inh 32.0, PfHsp90 yeast 2 -16.3, NALP3 yeast inh 14.0, TIM10 inh 34.5, tim23-1 inh 43.6, tim10-1 inh 41.2* and tim10-1 conf 28.6.

High-throughput results (PubChem BioAssay)
